Holding throughout (experiment): NCI-60 one-dose screen, 48 h (100 = growth as untreated, 0 = no growth, -100 = all killed)
Conditions in all cases: 10 µM unless noted

In experiment [1] the test system is DU-145 prostate.
Experiment [2] has as its system K-562 leukemia.
The test system of experiment [3] is MALME-3M melanoma.
Experiment [4] has as its system MDA-MB-231 breast.
Experiment [5] has as its system RXF 393 renal.
In experiment [6] the test system is SF-268 CNS.
For experiment [7], the system named is SF-295 CNS.
Experiment [8] relates to SF-539 CNS.
Experiment [9] concerns UACC-257 melanoma.
For experiment [10], the system named is M14 melanoma.
For experiment [11], the system named is HCT-15 colon.
The test system of experiment [12] is HT29 colon.
The test system of experiment [13] is SNB-75 CNS.
The subject of experiment [14] is SNB-19 CNS.
Experiment [15] relates to U251 CNS.
Experiment [16] has as its system PC-3 prostate.
Experiment [17] has as its system SK-MEL-5 melanoma.
Experiment [18] relates to UACC-62 melanoma.
Experiment [19] has as its system LOX IMVI melanoma.
Experiment [20] has as its system SK-MEL-28 melanoma.

Molecules are shown by their SMILES. This is part of a sample that, as a whole, favours compounds with a hit. Of some 83,000 tested, about 20% had one in any assay.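 In brief: 96-well plates, 48 h treatment, single concentration, percent growth endpoint.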 Values without a mark were called inactive. Active and inactive are the calls of the source. The calls were made as follows: active = growth percent below 10; inactive = the rest.

For `COc1ccc(-c2ccc3ncc4c(c3c2)n(-c2ccc(N3CCNCC3)c(C(F)(F)F)c2)c(=O)n4C)cn1`, the growth is -89.4% (active) in experiment [1]; -48.2% (active) in experiment [2]; -75.3% (active) in experiment [3]; -77.4% (active) in experiment [4]; -83.2% (active) in experiment [5]; -76.3% (active) in [6]. Moreover, the growth in experiment [7] is -91.8% (active); in experiment [8] it was -84.7% (active); in experiment [9], -72.2% (active); in [10], -83.2% (active); in [11], -78.6% (active); in [12] it was -78.2% (active). The growth is -95.1% (active) in experiment [13]; -74.2% (active) in experiment [14]; -85.5% (active) in experiment [15]; -84.1% (active) in [16]; -92.4% (active) in [17]; -74.7% (active) in [18]. In addition, the growth in experiment [19] was -82% (active).
As to `Cc1oc2c(C(=O)N/N=C\c3ccc(O)cc3O)c[nH]c2c1C`, the growth is -33.5% (active) in experiment [1]; 11.2% in [2]; 5.32% (active) in [3]; 30.3% in experiment [4]; 39.3% in experiment [5]; 7.45% (active) in experiment [6]. Moreover, the growth in experiment [7] was 12.3%; in [8], 9.86% (active); in experiment [9], 17.8%; in experiment [10], -13.8% (active); in [11] it was 9.44% (active); in experiment [12], 25.6%. Besides, the growth in experiment [13] was 40.2%; in experiment [14], 35.5%; in experiment [15], 20.2%; in [16], 43.4%; in [17], 23.6%; in experiment [18], 2.05% (active). For the same molecule, the growth was -7.96% (active) in experiment [19] and 32.1% in experiment [20].
As to `CCCCOc1nc2cc(Cl)ccc2cc1/C=C/c1cc(/C=C/c2cc3ccc(Cl)cc3nc2OCCCC)n(-c2ccccc2)n1`, the growth in [1] is 101%; in experiment [2] it was 91.7%; in experiment [3], 92.8%; in experiment [4] it was 82.3%; in [5] it was 81.6%; in experiment [6], 74.9%. The growth in [7] is 52.4%; in [8], 91.9%; in experiment [9], 67%; in experiment [10] it was 99.3%; in experiment [11] it was 112%; in experiment [12], 88.9%. In addition, the growth in experiment [13] is -17.4% (active); in [14], 69.9%; in [15], 43.2%; in experiment [16], 86.3%; in [17] it was 106%; in experiment [18], 72.7%. Moreover, the growth in experiment [19] was 86.2%.
As to `O=C(NOCCO)c1ccc2cncn2c1Nc1ccc(I)cc1F`, the growth in experiment [1] is 64.6%; in [2], 38.2%; in experiment [3], 1.32% (active); in [4], 31.6%; in experiment [5] it was -6.5% (active); in experiment [6], 74.5%. In addition, the growth in experiment [7] was 91.9%; in experiment [8] it was 66.2%; in experiment [9] it was -20.7% (active); in [10] it was 5.3% (active); in [11] it was 66.7%; in [12] it was 9.38% (active). The growth was 81.1% in [13]; 57.8% in experiment [14]; 40.4% in [15]; 81% in experiment [16]; 47% in experiment [17]; 3.07% (active) in experiment [18]. Moreover, the growth in [19] is 19.9%; in [20] it was 3.91% (active).
`CNC(=O)c1cc(Oc2cccc3nc(Nc4ccc(Cl)c(F)c4)ccc23)ccn1`: the growth in experiment [1] is 71.3%; in experiment [2], 83.8%; in experiment [3] it was 1.36% (active); in [4] it was 73.5%; in experiment [5], 8.19% (active); in [6] it was 55.4%. Further, the growth is 51.5% in experiment [7]; 41.1% in experiment [8]; 74.5% in experiment [9]; 80.2% in experiment [10]; 59.3% in experiment [11]; 82.5% in experiment [12]. Besides, the growth in experiment [13] is -11.7% (active); in experiment [14] it was 30.3%; in experiment [15], 53.3%; in [16], 66.1%; in experiment [17], 44.8%; in experiment [18] it was 52.3%. The growth in [19] was 59.6%; in [20] it was 48.8%.
`COc1cc2cc(NCc3ccc(Cl)cc3)nc(C)c2cc1OC`: the growth was 49% in experiment [1]; 9.09% (active) in experiment [2]; 88.3% in [3]; 42.1% in [4]; 48.5% in experiment [5]; 43.7% in experiment [6]. For the same molecule, the growth in [7] is 34.4%; in experiment [8], -14.9% (active); in experiment [9], 64.2%; in [10] it was 19.3%; in experiment [11], 47%; in experiment [12], 10%. Moreover, the growth in experiment [13] was 96.3%; in experiment [14], 42.6%; in experiment [15], 30.9%; in experiment [16], 37.9%; in experiment [17] it was 31.3%; in experiment [18], 8.46% (active). Further, the growth in experiment [19] is 5.76% (active).
For `COc1cc2c(c(OC)c1)C1c3ccccc3NC(=O)N1CC2` (stereo not given), the growth in experiment [1] is 13.2%; in [2], 12.5%; in experiment [3] it was 28.5%; in experiment [4], 32.2%; in experiment [5], 9.03% (active); in experiment [6] it was 48.2%. For the same molecule, the growth is 13.2% in experiment [7]; -9.57% (active) in experiment [8]; 56.4% in experiment [9]; -18.6% (active) in [10]; 18% in experiment [11]; 6.37% (active) in experiment [12]. The growth in [13] is 7.13% (active); in experiment [14], 44.7%; in [15], 16.8%; in experiment [16] it was 22.6%; in experiment [17], 15.7%; in [18], 15.6%. The growth in experiment [19] is 41.3%.
As for `CO[C@H]1C[C@@H]2CC[C@@H](C)[C@@](O)(O2)C(=O)C(=O)N2CCCC[C@H]2C(=O)O[C@H]([C@H](C)C[C@@H]2CC[C@@H](O)[C@H](OC)C2)CC(=O)[C@H](C)/C=C(\C)[C@@H](O)[C@@H](OC)C(=O)[C@H](C)C[C@H](C)\C=C/C=C/C=C/1C`, the growth in [1] was 42.1%; in [2], 24.4%; in experiment [3] it was 35.1%; in [4] it was 49.6%; in experiment [5] it was -4.23% (active); in [6] it was 39.3%. For the same molecule, the growth in [7] was 22.4%; in [8] it was 27.4%; in experiment [9], 53%; in experiment [10], 50.3%; in [11] it was 30.2%; in experiment [12] it was 18.7%. For the same molecule, the growth in [13] is 11%; in experiment [14] it was 39.4%; in [15], 23.4%; in experiment [16], 32.6%; in experiment [17], 14.2%; in [18], 39.2%. Also, the growth in experiment [19] was 26.7%.

Values taken from PubChem BioAssay (NCI).
